# Source: PubChem BioAssay (National Center for Advancing Translational Sciences (NCATS))
# Sampled rows, rich in hits. Any-hit rate of the full collection: about 9%.
# BAZ2B inh: qHTS Assay for Inhibitors of BAZ2B; AlphaScreen BAZ2B-H3K14Ac peptide displacement; Potency, µM (highest dose often 114 µM), most hits filed as inhibitors; 360,000 tested, 4.4% active; also: nearly all actives have a fitted effect of over 60% in size
# Target sequence (Q9UIF8 whole entry, looked up): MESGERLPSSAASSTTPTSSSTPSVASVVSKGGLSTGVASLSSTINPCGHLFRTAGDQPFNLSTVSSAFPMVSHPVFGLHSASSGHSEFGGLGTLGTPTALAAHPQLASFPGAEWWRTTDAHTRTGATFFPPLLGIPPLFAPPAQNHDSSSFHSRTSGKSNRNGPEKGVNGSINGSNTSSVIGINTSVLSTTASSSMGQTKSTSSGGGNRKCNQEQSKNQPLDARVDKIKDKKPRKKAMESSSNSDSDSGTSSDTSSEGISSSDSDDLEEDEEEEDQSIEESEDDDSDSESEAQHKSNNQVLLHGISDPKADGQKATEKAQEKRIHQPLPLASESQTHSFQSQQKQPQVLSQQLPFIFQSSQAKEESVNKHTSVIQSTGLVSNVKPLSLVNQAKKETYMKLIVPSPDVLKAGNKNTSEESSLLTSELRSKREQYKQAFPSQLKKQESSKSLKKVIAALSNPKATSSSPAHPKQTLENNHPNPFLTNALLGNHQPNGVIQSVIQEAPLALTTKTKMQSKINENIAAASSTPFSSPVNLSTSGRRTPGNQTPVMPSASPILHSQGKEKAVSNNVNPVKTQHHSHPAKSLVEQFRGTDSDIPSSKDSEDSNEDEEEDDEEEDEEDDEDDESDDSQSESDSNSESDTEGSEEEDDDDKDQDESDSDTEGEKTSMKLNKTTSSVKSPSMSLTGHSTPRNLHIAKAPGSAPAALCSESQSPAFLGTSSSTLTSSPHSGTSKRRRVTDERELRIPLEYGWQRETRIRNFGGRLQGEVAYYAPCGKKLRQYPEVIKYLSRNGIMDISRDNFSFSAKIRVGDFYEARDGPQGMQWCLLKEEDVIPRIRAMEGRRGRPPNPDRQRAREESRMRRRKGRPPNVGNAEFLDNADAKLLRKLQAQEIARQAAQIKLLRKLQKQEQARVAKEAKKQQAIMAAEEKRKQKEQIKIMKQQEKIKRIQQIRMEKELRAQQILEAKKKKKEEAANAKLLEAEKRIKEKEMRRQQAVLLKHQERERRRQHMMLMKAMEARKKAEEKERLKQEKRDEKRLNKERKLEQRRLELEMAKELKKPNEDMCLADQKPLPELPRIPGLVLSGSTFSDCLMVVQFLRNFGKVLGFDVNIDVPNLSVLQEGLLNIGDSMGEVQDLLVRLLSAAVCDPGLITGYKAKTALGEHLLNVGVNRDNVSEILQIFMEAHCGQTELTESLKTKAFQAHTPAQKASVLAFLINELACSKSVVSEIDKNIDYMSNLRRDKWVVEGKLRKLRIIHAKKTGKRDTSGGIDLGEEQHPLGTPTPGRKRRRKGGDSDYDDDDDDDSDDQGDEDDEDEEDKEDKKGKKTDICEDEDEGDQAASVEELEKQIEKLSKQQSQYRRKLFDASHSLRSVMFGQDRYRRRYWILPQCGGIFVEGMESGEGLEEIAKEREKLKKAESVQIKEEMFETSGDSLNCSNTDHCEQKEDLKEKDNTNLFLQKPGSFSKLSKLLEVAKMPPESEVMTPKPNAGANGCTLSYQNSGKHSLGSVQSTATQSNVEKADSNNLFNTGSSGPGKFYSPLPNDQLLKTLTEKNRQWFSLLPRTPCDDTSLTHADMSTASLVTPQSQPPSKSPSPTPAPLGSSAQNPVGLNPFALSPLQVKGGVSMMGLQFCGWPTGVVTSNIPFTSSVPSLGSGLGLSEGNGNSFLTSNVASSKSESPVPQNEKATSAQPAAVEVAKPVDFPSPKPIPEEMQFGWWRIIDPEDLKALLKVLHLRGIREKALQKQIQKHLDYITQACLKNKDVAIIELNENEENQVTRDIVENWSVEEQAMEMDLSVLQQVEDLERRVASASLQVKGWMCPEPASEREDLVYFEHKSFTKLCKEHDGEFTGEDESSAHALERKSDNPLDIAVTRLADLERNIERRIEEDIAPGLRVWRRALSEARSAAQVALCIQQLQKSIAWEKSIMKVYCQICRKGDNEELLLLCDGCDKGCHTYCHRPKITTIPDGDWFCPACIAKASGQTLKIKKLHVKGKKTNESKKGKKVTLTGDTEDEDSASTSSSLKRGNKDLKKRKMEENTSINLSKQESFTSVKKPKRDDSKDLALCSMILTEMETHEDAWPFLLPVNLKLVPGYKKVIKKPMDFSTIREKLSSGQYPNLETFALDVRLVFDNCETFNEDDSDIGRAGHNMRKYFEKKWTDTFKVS
#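 Inhibition is scored as reduced AlphaScreen emission. The BAZ2B/b-H3(5-23)K14Ac complex (50 nM each) in PBS pH 7.4, 0.01% Tween-20 meets compound (up to 110 uM) for 30 min at RT before bead addition.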
# PLK1 PBD block: qHTS for Inhibitors of PLK1-PDB (polo-like kinase 1 - polo-box domain): Primary Screen | AID 720504, 2013 | Plk1 PBD binding of FITC phosphopeptide, fluorescence polarization | Potency, µM, usual class: inhibitors | 360,000 tested, 2.8% active; also: series mostly up to about 57 µM; nearly all actives have a fitted effect of over 65% in size
# HP1b chromo inh: HTS for Inhibitors of HP1-beta Chromodomain Interactions with Methylated Histone Tails | Potency, µM (series often up to 114 µM), usual class: inhibitors | AlphaScreen HP1-beta / biotin-H3K9me3 peptide binding | AID 540317, 2011 | 390,000 tested, 0.56% active | Chromobox protein homolog 1 (Homo sapiens), P83916; also: nearly all actives have a fitted effect of over 70% in size
#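 HP1-beta protein (50 nM final) preincubated 30 min at room temperature with biotinylated H3(1-18)K9me3 peptide (50 nM) in PBS pH 7.4, 0.01% Tween-20, then compound added for 30 min. AlphaScreen streptavidin donor/nickel chelate acceptor beads (10 ug/mL final), 30 min dark, luminescence read.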
# JMJD2A Tudor inh: qHTS Assay for Inhibitors of JMJD2A-Tudor Domain. Lysine-specific demethylase 4A (Homo sapiens), O75164. AlphaScreen JMJD2A-Tudor / H3K4me3 peptide binding. Potency, µM (titrated, usually from 114 µM), hits mostly inhibitors. 390,000 tested, 4.4% active. AID 504339, 2011; also: nearly all actives have a fitted effect of over 50% in size
# ALOX12 inh: Primary qHTS assay for inhibitors of human arachidonate 12S-lipoxygenase (ALOX12): Round 2. Polyunsaturated fatty acid lipoxygenase ALOX12 (Homo sapiens), P18054. purified 12hLO, xylenol orange hydroperoxide absorbance. Potency, µM (doses to about 108 µM), hits mostly inhibitors. 580,000 tested, 1.1% active. AID 1671190, 2021
#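 Purified human 12hLO at 150 nM in 25 mM Hepes, 0.01% Triton X-100, pH 7.0, preincubated 15 min at room temperature with compound. Reaction started with 40 uM arachidonic acid, 30 min at room temperature. Hydroperoxide measured by Fe-xylenol orange, 573/405 nm absorbance ratio.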
# G9a block: qHTS Assay for Inhibitors of Histone Lysine Methyltransferase G9a; G9a H3K9 monomethylation, AlphaScreen, 2 h; Potency, µM (titrated, usually from 102 µM), actives largely listed as inhibitors; 350,000 tested, 8.8% active; also: nearly all actives have a fitted effect of over 75% in size
#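 Enzyme 20 nM + cpd, 15 min RT; add b-H3K9 pep 500 nM / SAM 20 uM; 2 h RT; anti-H3K9me1 Ab 0.5 ug/mL + SA donor / anti-rabbit acceptor beads 20 ug/mL each, 10 min; AlphaScreen read.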
# A number is an active result; i = inactive; ? = inconclusive; nt = no result given; [ ] = remark or other dose. Calls follow the shape of the dose curve; as a rule, active = well fitted curve in the direction sought with a large enough effect; inconclusive = small, poorly fitted or top-dose-only effect, or another doubt; inactive = no such curve, though single readings can be large; an effect the other way counts as inactive or inconclusive.
SMILES,BAZ2B inh,PLK1 PBD block,HP1b chromo inh,JMJD2A Tudor inh,ALOX12 inh,G9a block
CCc1nnc(NC(=O)CSCc2cc(=O)n3nc(C(C)C)sc3n2)s1,i,i,i,i,i,i
CSCC(=O)NCCC[C@H](NC(=O)[C@@H]1[C@@H](NC(=O)NC2CCCCC2)CCN1C(=O)CSC)C(N)=O,nt,nt,nt,nt,i,nt
COC(=O)CCS(=O)(=O)c1nc(-c2ccccc2)cc(C(F)(F)F)n1,i,21µM,i,i,nt,i[12.7 µM]
COc1ccc(C(=O)Nc2ccc(N3CCOCC3)cc2)cc1S(=O)(=O)NC1CCCC1,i,i,i,i,i,32µM
CC(=O)Oc1ccc2occ(/C=N/c3cc(=O)[nH]c(=S)[nH]3)c(=O)c2c1,i,5.3µM,i,i[11.4 µM],?,11µM
Cc1cc2c(cc3c(SCc4ccc(Cl)cc4)nnc(C)n32)o1,28µM,nt,i,?,i,4.5µM
COc1ccc(C(=O)NC2=Nc3ccccc3N=C(C)C2c2ccccc2)cc1 (centres undefined),i,i,i,i,?,?
N#Cc1nc(Cc2cccc3ccccc23)oc1NCCCN1CCOCC1,?,i,i,i,i,50µM
CCCN(C(=O)COC(=O)CCC(=O)c1ccccc1)c1c(N)n(Cc2ccccc2)c(=O)[nH]c1=O,nt,i,nt,nt,?,nt
O=C1C2(CCCC13COC(c1ccc(O)cc1)OC3)COC(c1ccc(O)cc1)OC2 (centres undefined),i,30µM,i,?,i,nt
O=S(=O)([O-])CCC[n+]1c(SCCCS(=O)(=O)O)sc2ccc(Cl)cc21,?,?,i,79µM,i,25µM
C=CCn1c(SCC(=O)N2CCOCC2)nc2scc(-c3ccco3)c2c1=O,?,?,i,28µM,nt,?
CN(C)c1ccc(C(CNS(=O)(=O)c2ccc(Br)cc2)N2CCOCC2)cc1 (centres undefined),45µM,nt,?,?,i,?
CCCCOc1ccc(S(=O)(=O)NCCO)cc1,nt,nt,nt,nt,i,nt
COc1ccccc1NC(=S)NCC1CCCCC1,i,5.97µM,i,?,?,i
O=C(NC1CCCC1)c1ccc(CSc2nc3cccnc3n2Cc2ccccc2F)cc1,i,nt,i,i,i,?
c1ccc(-c2nnc(NC3=NCCC3)o2)cc1,i,24µM,i,i,i,i
CN(C)C(=O)CSc1nc2ccccc2n1CC(=O)N1CCN(c2ccccc2)CC1,i,i,i,i,i,i
CN=C1SC(CC(=O)Nc2sc(C)c(C)c2C(=O)OC)C(=O)N1C (centres undefined),i,i,i,i,i,i
O=C(c1ccc2c(c1)OCO2)N1CCC(N2CCCC2=O)CC1,nt,nt,nt,nt,i,nt
O=C(NC(=S)N1CCCCCC1)c1cccc([N+](=O)[O-])c1,?,i,i,i,i,i[2.33 µM]
CCNc1ccc(S(=O)(=O)N(C)C)cc1NCC(=O)Nc1ccccc1Cl,?,i,i,?,i,40µM
Cc1ccccc1OCCn1cnc2c(N)ncnc21,i,i,i,i,i,i
O=C1CCCC2=C1C(c1ccc(O)c(O)c1)Nc1ccc3ccccc3c12 (centres undefined),nt,i,?,28.2µM,i,nt
Cc1ccc(S(=O)(=O)N/N=C/c2cccc3c2OCCO3)cc1,i,i,i,i,?,10µM
SMILES,BAZ2B inh,PLK1 PBD block,HP1b chromo inh,JMJD2A Tudor inh,ALOX12 inh,G9a block
CCCCCCN1C[C@@H](O)[C@H](n2cc(C3CC3)nn2)C[C@@H]1c1ccc(OC)cc1,nt,i,nt,nt,i,nt
C=CCn1c(SCC(=O)Nc2ccc(O)cc2)nc2sc(C)c(C)c2c1=O,nt,?,i,i,i,nt
COc1cc(/C=C/C2=Nc3ccccc3SC(C)(C)C2)ccc1O,nt,nt,nt,nt,16µM,nt
COc1cccc(C(=O)N2CCN(Cc3ccccn3)CC2)c1,20µM,i,i,3.5µM,?,45µM
COc1ccc(-c2cc(=O)c3c(ccc4ccccc43)o2)cc1,nt,nt,nt,nt,i,nt
CCOC(=O)C1=NN(c2ccccc2)C(=O)/C1=C\c1ccc(N(C)C)cc1,10µM,1.9µM,5.6µM,8.9µM,?,?
Cc1ccc(CCNC(=O)c2nnn(-c3cc(C)cc(C)c3)c2N)cc1,i,i,i,i,i,i
COc1ccc(N2C(=O)CC(NNc3nc4ccccc4s3)C2=O)cc1 (centres undefined),i,i,i,i,i,i
COc1ccc(C)cc1Nc1nc(-c2c[nH]c3ccccc23)cs1,50µM,?,i,?,?,3.2µM
COc1ccc(/C=C/C(=O)c2ccccn2)cc1,?,i,i,i,?,40µM
Cc1cc(=O)oc2cc(OCC(=O)Nc3nc4ccccc4[nH]3)ccc12,nt,nt,nt,nt,i,nt
C/C(=N/Nc1ccc([N+](=O)[O-])cc1)c1ccc(C)cc1C,i,i,i,i,?,i
CC(=O)NC[C@H]1CCN(C(=O)c2ccc(C(F)(F)F)cc2)C[C@H]1N(C)C,nt,nt,nt,nt,i,nt
COC(=O)CC1=NN(c2ccc(OC)cc2)C(=O)/C1=C\c1ccc(Cl)cc1,50µM,2.4µM,?,?,?,20µM
O=C(NC(=S)Nc1ccc2ncccc2c1)c1ccccc1,?,i,i,?,?,56µM
Cc1ccc(S(=O)(=O)N2CCOCC2)cc1NC(=O)CSc1ncccn1,i,i,i,i,i,i
COc1ccc2c(c1)c(=O)oc1cc(OCC(=O)NC3CCCCC3)ccc12,79µM,i,?,40µM,?,11µM
Cc1ccc(C(=O)N2CCn3c(nnc3-c3cccnc3)C2)cc1,nt,nt,nt,nt,i[6.33 µM],nt
CSc1ccccc1NC(=O)CN(C)Cc1c(O)ccc2ccccc12,?,11µM,i,56µM,5µM,2.2µM
O=C(NC1CCCCC1)c1cc2ccccc2nc1Cl,nt,nt,nt,nt,i,nt
O=C(CCc1nc2ccccc2c(=O)[nH]1)NCC(=O)Nc1ccc(F)c(F)c1,i,i,i,i,i,i
CCn1cc(C(=O)O)c(=O)c2cnc(N3CCN(C(=S)Nc4ccccc4Cl)CC3)nc21,i,i,i,i,i,56µM
Cn1c(O)c(N=NC(=O)Cc2c[nH]c3ccccc23)c2ccccc21,nt,i,i,?,i,nt
CNCc1cccn1C,nt,nt,nt,nt,0.52µM,nt
COc1ccc(Cn2c(=O)[nH]c3cc(C(=O)NCCCN4CCCCC4)ccc3c2=O)cc1,i,i,i,i,i,i[2.33 µM]
